From the supplement of paper PMC7156485
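Further: TDF is a line of transformed human dermal fibroblasts of mesenchymal origin.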

The compounds below were run on TDF (assay: H1.0 immunofluorescence intensity relative to DMSO (% of DMSO); higher = stronger H1.0 induction, active = 120 or more). Settings: concentration: 10 µM; 24 h.
Procedure, shortened: (§1)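 Cell number or H1.0 nuclear intensity appears as percent of the plate control, based on the median of replicates. Measurements came from HCC1569 and TDF cells exposed in triplicate to compounds at 10 µM for 24 h at 37 °C, then imaged in six fields per well at ×10. Positional effects were smoothed out of HCC1569 values.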
In the case of `CCCCCC=CCC=CCCCCCCCC(=O)NCCO` [Anandamide (18:2,n-6)], the H1.0 immunofluorescence intensity was 99.1 (inactive). With `CC(C)CC(NP(=O)([O-])OC1OC(C)C(O)C(O)C1O)C(=O)NC(Cc1c[nH]c2ccccc12)C(=O)[O-].[Na+].[Na+]` (stereo unspecified) [Phosphoramidon disodium] the H1.0 immunofluorescence intensity was 90.6 (inactive). With `NC(=O)CI` [Iodoacetamide] the H1.0 immunofluorescence intensity was 134 (active). For `NC(=O)CN1CC(O)CC1=O` (stereo unspecified) [Oxiracetam], the H1.0 immunofluorescence intensity was 89.7 (inactive). In the case of `CC1OC1P(=O)([O-])[O-].[Na+].[Na+]` (stereo unspecified) [Phosphomycin disodium], the H1.0 immunofluorescence intensity was 101 (inactive). In the case of `CN1C2CC(OC(=O)C(CO)c3ccccc3)CC1C1OC12` (stereo unspecified) [Scopolamine], the H1.0 immunofluorescence intensity was 94.4 (inactive).

The compounds below were run on HCC1569 (assay: H1.0 immunofluorescence intensity relative to DMSO (% of DMSO); higher = stronger H1.0 induction, active = 140 or more). Settings: concentration: 10 µM; 24 h.
Procedure, shortened: as §1
For `CCN(C)C(=O)Oc1cccc(C(C)N(C)C)c1` (stereo unspecified) [Rivastigmine], the H1.0 immunofluorescence intensity was 105 (inactive). In the case of `COc1ccc2c(c1O)-c1c(OC)c(OC)cc3c1C(C2)N(C)CC3.Cl` (single isomer, unassigned; (+)) [(+)-Isocorydine hydrochloride], the H1.0 immunofluorescence intensity was 91.4 (inactive). In the case of `CN1CC(C(=O)NC2(C)OC3(O)C4CCCN4C(=O)C(Cc4ccccc4)N3C2=O)CC2c3cccc4[nH]cc(c34)CC21.CS(=O)(=O)O` (stereo unspecified) [Dihydroergotamine mesylate], the H1.0 immunofluorescence intensity was 105 (inactive). With `COC1CC(CC2CCC(C)C(C(C)C(=O)[O-])O2)OC2(OC(C)(C3CCC(C)(C4OC(C5OC(O)(CO)C(C)CC5C)CC4C)O3)CC2C)C1C.[Na+]` (stereo unspecified) [Nigericin] the H1.0 immunofluorescence intensity was 183 (active). With `C=C1C(C)C2C(Cc3ccccc3)NC(=O)C23OC(=O)C=CC(O)CCCC(C)CC=CC3C1O` (stereo unspecified) [Cytochalasin B] the H1.0 immunofluorescence intensity was 110 (inactive).
